Results reported in PubChem BioAssay AID651642 (Sanford-Burnham Center for Chemical Genomics, 2012).
Calls of active or inactive are those of the source.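 How the source made its calls: active means average half-effect concentration of 10 µM or less in every one of the four cell panels; inactive means the rest.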

Each compound was assayed on HL-1 (assay: protection of cardiomyocytes from stress damage, SAR follow-up, cell-based, panel, H9c2 and HL-1, H2O2, 2-deoxyglucose, ATP luminescence (AID 651642)). Conditions: H9c2/HL-1 cardiomyocyte 2-deoxyglucose damage, mean of runs, with 2-deoxyglucose.

**Q.** With COc1cc(-c2cc(C(=O)Nc3cccc(C(=O)NC4CC4)c3)c3ccccc3n2)cc(OC)c1OC as the compound, how does the outcome read?
**A.** active

**Q.** For COc1ccc2c(c1OC)C(=O)N1c3ccccc3C(=O)N(Cc3ccccc3Br)C21 (stereo not drawn), which outcome is on record?
**A.** inactive

**Q.** How did the outcome turn out when CCOC(=O)c1cccc(NC(=O)CNC(=O)c2cc(-c3cc(OC)c(OC)c(OC)c3)nc3ccc(C)cc23)c1 was run?
**A.** active

**Q.** With COc1cc(-c2cc(C(=O)Nc3cccc(C(C)=O)c3)c3cccc(Cl)c3n2)cc(OC)c1OC as the compound, how does the outcome read?
**A.** inactive

**Q.** How did the outcome turn out when COc1ccc2c(c1OC)C(=O)N1c3ccccc3C(=O)N(Cc3ccccn3)C21 (stereo not drawn) was run?
**A.** inactive

**Q.** How did the outcome turn out when COc1cc(-c2cc(C(=O)Nc3cccc(C(=O)O)c3)c3ccccc3n2)cc(OC)c1OC was run?
**A.** inactive

**Q.** Which outcome does the source give for COC(=O)CNC(=O)c1cccc(NC(=O)c2cc(-c3cc(OC)c(OC)c(OC)c3)nc3ccccc23)c1 here?
**A.** active

**Q.** COc1ccc2c(c1OC)C(=O)N1c3ccccc3C(=O)N(Cc3ccccc3)C21 (stereo not drawn) was tested. Which outcome did it give?
**A.** inactive

**Q.** For CCOC(=O)c1cccc(NC(=O)CNC(=O)c2cc(-c3cc(OC)c(OC)c(OC)c3)nc3ccc(Br)cc23)c1, which outcome is on record?
**A.** active

**Q.** Which outcome does the source give for COc1ccc2c(c1OC)C(=O)N1c3ccccc3C(=O)N(Cc3cccc(C)c3)C21 (stereo not drawn) here?
**A.** inactive

**Q.** For COc1ccc2c(c1OC)C(=O)N1c3ccccc3C(=O)N(Cc3c(Cl)cccc3Cl)C21 (stereo not drawn), which outcome is on record?
**A.** inactive

**Q.** Which outcome does the source give for CCOC(=O)c1cccc(NC(=O)c2cc(-c3cc(OC)c(OC)c(OC)c3)nc3ccc(Cl)cc23)c1 here?
**A.** inactive

**Q.** With CCOC(=O)c1cccc(NC(=O)c2cc(-c3cc(OC)c(OC)c(OC)c3)nc3ccccc23)c1 as the compound, how does the outcome read?
**A.** inactive

**Q.** CCOC(=O)c1cccc(NC(=O)CNC(=O)c2cc(-c3cc(OC)c(OC)c(OC)c3)nc3ccccc23)c1 was tested. Which outcome did it give?
**A.** inactive

**Q.** How did the outcome turn out when COc1cc(-c2cc(C(=O)NCC(=O)Nc3cccc(C(C)=O)c3)c3cc(C)ccc3n2)cc(OC)c1OC was run?
**A.** inactive

**Q.** Which outcome does the source give for CCOC(=O)c1cccc(NC(=O)CNC(=O)c2cc(-c3cc(OC)c(OC)c(OC)c3)nc3c(Cl)cccc23)c1 here?
**A.** inactive

**Q.** CCOC(=O)c1cccc(NC(=O)c2cc(-c3cc(OC)c(OC)c(OC)c3)nc3ccc(F)cc23)c1 was tested. Which outcome did it give?
**A.** inactive

**Q.** For COc1cc(-c2cc(C(=O)NCC(=O)Nc3ccc(C(C)=O)cc3)c3cc(F)ccc3n2)cc(OC)c1OC, which outcome is on record?
**A.** inactive
